# Sampled rows, rich in hits. Any-hit rate of the full collection: about 2.9%.
# Nrf2 ARE act – qHTS of Nrf2 Activators; AREc32 ARE-luciferase reporter (MCF7-derived line), luminescence, 24 h; Potency, µM (doses to about 46.1 µM), for the others: at the top dose activation, hits mostly activators; 410,000 compounds, 0.31% hits; note: % of control where 0% means no effect; nearly all actives have a fitted effect of over 65% in size
#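 Each well held 1000 AREc32 cells, which were incubated with compound for 24 hr at 37 deg C after overnight attachment, and ARE reporter activity was quantified by firefly luciferase luminescence.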
# A549 tox – Nrf2 qHTS screen for inhibitors: counterscreen for cytotoxicity; A549 ARE-Fluc cells, CellTiter-Fluor viability, 18-24 h; Potency, µM (series often up to 46 µM), for the others: at the highest dose activity change, negative = cytotoxicity, actives largely listed as inhibitors; 390,000 compounds, 0.16% hits; AID 504648, 2011; note: % is set by controls: 0 for no effect and ±100 for the full control effect
#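 A549 ARE-Fluc cells in 5% FBS OPTI-MEM, 5000 cells/well, rested 2 h then exposed to compounds in concentration-response for 18-24 h at 37 °C. Viability by CellTiter-Fluor fluorescence (Ex 405/Em 525) after 30 min; luciferase luminescence (BugLite, 15 min, RT) read afterwards.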
# ATXN viability – Viability Counterscreen for Primary qHTS for Inhibitors of ATXN expression | Potency, µM (titrated, usually from 56.7 µM), usual class: cytotoxic | 400,000 compounds, 0.49% hits | S2 cells (HEK-293 line with an ATXN2-luciferase reporter) viability, CellTiter-Fluor protease fluorescence, 24 h; note: nearly all actives have a fitted effect of over 40% in size
# ATXN2 expr inh – Primary qHTS for Inhibitors of ATXN expression | HEK-293 ATXN2-luciferase reporter, luminescence, 24 h | Potency, µM (series often up to 57 µM), for the others: at the highest dose activity change, negative = inhibition, usual class: inhibitors | 360,000 compounds, 0.72% hits | AID 1745845, 2022; note: % is set by controls: 0 for no effect and ±100 for the full control effect; nearly all actives have a fitted effect of over 55% in size
#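 ATXN2-luciferase reporter cells (luciferase flanked by upstream and downstream ATXN2 gene portions) were treated 24 h at 37 °C with compounds at up to 57 uM. SteadyGlo luminescence gave expression; GF-AFC fluorescence gave viability.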
# Nrf2 block – Nrf2 qHTS screen for inhibitors; A549 ARE-Fluc reporter, luciferase luminescence, 18-24 h; Potency, µM (top dose mostly 46 µM), inactives show at the highest dose activity change, negative = inhibition, hits mostly inhibitors; 360,000 compounds, 2.1% hits; note: % is set by controls: 0 for no effect and ±100 for the full control effect; nearly all actives have a fitted effect of over 60% in size
#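 Reporter: ARE-Fluc in A549. Exposure: 18-24 h, 37 °C, 5% CO2, 5% FBS OPTI-MEM. Readouts: fluorescent cytotoxicity (CellTiter-Fluor), then luminescent Nrf2 signal after BugLite.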
# An asterisk follows results filed as active; i = inactive; ? = inconclusive; . = no result shown; [ ] = another dose, or the depositor's remark. Calls come from the whole dose curve; as a rule, active = well fitted curve in the direction sought with a large enough effect; inconclusive = small, poorly fitted or top-dose-only effect, or another doubt; inactive = no such curve, though single readings can be large; an effect the other way counts as inactive or inconclusive. Potency is the fitted concentration of half-maximal effect.
SMILES,Nrf2 ARE act,A549 tox,ATXN viability,ATXN2 expr inh,Nrf2 block
Brc1ccc(-c2nc3ccccc3s2)s1,11.2µM*,4.6%,i,83.8%,?
O=C(C1CCN(c2ncnc3c2nc2n3CCCCC2)CC1)N1CCN(c2ccccc2)CC1,0.5%,-4.4%,.,.,-1.5%
CC(C)COc1ccc(C/C(N)=N/n2cnnc2)cc1,2.5%,-26.4%,i,-14.0%,16.4µM*
CCNC(=O)c1cc2c(-c3cc(OCCN4CCCC4)c(Cl)cc3Cl)nc(N)nc2s1,.,.,.,1.37µM*,.
Cc1cc2oc(=O)cc(CSc3nnc(C)n3N)c2cc1C(C)C,-0.1%,22.7%,i,2.0%,.
Cc1cc(C(=O)CSc2ncnc3ccccc23)c(C)n1C1CC1,4.9%,-0.3%,i,15.4%,-16.0%
COC(=O)C1CCCCN1Cc1ccc2c(c1)CN(C1CCSCC1)CCO2 (stereo unspecified),.,.,i,.,.
CC(=O)Nc1cc(-c2cccc(C(=O)NCCO)c2)cn2c(-c3cccc(C(F)(F)F)c3)cnc12,-2.3%,.,31.6µM*,?,.
NC(=O)CC(NC(=O)Cc1cccc2ccccc12)c1ccc(N2CCc3ccccc3C2)c([N+](=O)[O-])c1 (stereo unspecified),-0.8%,?,35.5µM*,?,?
O=C(N/N=C/c1ccc(Sc2nc3ccccc3[nH]2)o1)c1ccncc1,7.3%,-4.5%,i,4.5%,-1.7%
Cc1c(C(=O)NCCC2CCCN2C)cnn1-c1nccc(-c2ccccc2F)n1 (stereo unspecified),.,.,i,.,.
COc1cc(=O)n2c(c1C(=O)NCc1nonc1C)CCN(Cc1c[nH]c3ccccc13)CC2,.,.,i,.,.
CN(C)S(=O)(=O)c1ccc(C(=O)Nc2nnc(SCC(=O)N3CCOCC3)s2)cc1,0.1%,.,i,.,.
COc1ccc(C(=O)O/N=C(/C)c2cccs2)cc1,17.8µM*,9.7%,i,12.5%,.
O=C(NCc1nnc2n1CCN(Cc1ccnc3ccccc13)CC2)c1cccc(F)c1,.,.,i,.,.
CCC(COC(=O)c1ccccc1)Oc1cc(NCc2ccccc2)c2ncn(C(C)C)c2c1 (stereo unspecified),-5.1%,16.4µM*,?,?,23.1µM*
CCN1CCN(c2ncc(C(=O)Nc3ccccc3C(=O)OC)c3ccccc23)CC1,0.0%,18.4µM*,?,-19.3%,4.5%
O=C1C=C(Nc2cccc3cccnc23)c2ccccc2C1=O,9.6%,?,14.1µM*,-13.7%[2.22 µM],?
C#CCN(C[C@@H]1[C@@H](OC(=O)NCc2ccc(OC)c(OC)c2)[C@@H](OC(=O)NCc2ccc(OC)c(OC)c2)Cn2c(=O)n(CCCCCC)c(=O)n21)S(=O)(=O)c1ccc(C)cc1,-0.5%,.,i,5.6%,.
COc1ccc(-c2nc3ccc(C)cn3c2Cc2ccccc2)cc1OC,6.7%,.,28.2µM*,?,.
Cc1nc2ccc(NS(=O)(=O)c3ccc(F)cc3F)cc2s1,0.0%,-0.3%,i,4.3%,13µM*
O=C(c1cccs1)N(Cc1ccco1)c1ccc(O)cc1,.,2.8%,.,.,-16.5%
Cc1ccc(N2CCN(c3nc4c(S(=O)(=O)c5ccc(C)c(C)c5)nnn4c4ccccc34)CC2)c(C)c1,-0.1%,1.4%,.,.,20.0%
Cc1nc2ccccc2c(=O)n1Cc1ccco1,4.0%,0.0%,i,.,-13.9%
CC(=O)Nc1ccc(C2Sc3ccccc3NC3=C2C(=O)c2ccccc23)cc1 (stereo unspecified),?,-18.3%,15.8µM*,12.0%,16.0%
SMILES,Nrf2 ARE act,A549 tox,ATXN viability,ATXN2 expr inh,Nrf2 block
Cc1ccccc1C(=O)N1CCN(c2ccc(NC(=O)c3ccc4c(c3)OCCO4)cc2)CC1,-0.2%,-3.7%,?,28.2µM*,20.6µM*
N#Cc1nc(Nc2ccccc2)nc(NC2CCCC2)n1,.,-7.1%,.,.,-14.6%
O=[N+]([O-])c1cccc(-c2noc(-c3ccco3)n2)c1,7.08µM*,17.7%,i,.,?
O=C(/C=C/c1ccc(Cl)c([N+](=O)[O-])c1)Nc1cccc(NC(=O)c2ccco2)c1,15.3%,-3.4%,i,.,-8.8%
C=C[C@@H]1c2c(F)cccc2N(S(=O)(=O)c2ccc(C)cc2)[C@H](c2ccc(C(=O)OC)cc2)C1(C#N)C#N,1.3%,-7.7%,i,-13.1%,-21.2%
Fc1ccccc1N1CCN(c2ncnc3c2nc2n3CCCC2)CC1,0.3%,-6.0%,.,.,20.6µM*
Cc1ccc(CNc2ncnc3sc(C(=O)N4CCCC(C(N)=O)C4)c(C)c23)o1 (stereo unspecified),.,.,i,.,.
O=C(Nc1cccc(C(F)(F)F)c1)N1CCN(C(=O)Nc2cccc(C(F)(F)F)c2)CC1,-0.1%,-9.6%,i,-9.0%,1.8%
O=C(Nc1cccc([N+](=O)[O-])c1)Nc1cccs1,7.08µM*,1.6%,i,-33.1%,1.3%
COc1cccc(-n2c(SC)nnc2C2CCN(Cc3nc4ccccc4s3)CC2)c1,.,.,i,.,.
CN(C)C(=O)COc1ccc2ccc(=O)oc2c1,2.7%,-1.1%,i,-6.3%,8.6%
O=C1c2cccc3c([N+](=O)[O-])ccc(c23)C(=O)N1c1ccccn1,0.3%,6.8%,.,14.1µM*,?
O=C(Nc1sc2c(c1C(=O)O)CCCC2)c1ccc(Cl)cc1,0.3%,?,?,-4.3%[2.22 µM],6.51µM*
O=C(Nc1cccnc1Cl)c1cc(-c2ccco2)on1,10µM*,0.6%,i,49.5%,?
O=C(C[n+]1cccc2ccccc21)c1ccc([N+](=O)[O-])cc1,15.5%,?,i,-3.3%[11.3 µM],?
COC(=O)[C@@H]1CCCN1C(=O)c1c(OC)cc(=O)n2c1CCN(Cc1c(C)[nH]c3ccccc13)CC2,.,.,i,.,.
Cc1onc(-c2ccccc2)c1C(=O)NC(=S)NNC(=O)c1ccccc1O,0.0%,-9.1%,i,?,?
COc1ccc(NS(=O)(=O)c2ccc3c(c2)OCCO3)cc1OC,0.3%,-11.5%,i,-21.9%,20.6µM*
COc1ccc(-c2nnc3n2N=C(c2cc(OC)ccc2OC)CS3)cc1,.,-12.3%,.,.,3.6%
COc1ccc(Cl)cc1NC(=O)c1cnccn1,12.6µM*,0.9%,i,.,-12.9%
Cc1cc(S(=O)(=O)Nc2ccc3ccccc3c2)c(C)s1,0.2%,?,i,-38.9%,-114.0%
O=C(Nc1ccc(OC(F)F)c(Cl)c1)Nc1ccc2c(c1)OCO2,-0.5%,-24.9%,?,-11.9%,?
Cc1ccc(Cn2ncc3c(N4CCN(Cc5ccc(Cl)cc5)CC4)ncnc32)cc1,0.6%,-14.1%,i,-32.9%,8.2µM*
OC1(c2cccnc2)CCN(Cc2ccc3c(c2)CN(Cc2cc(F)cc(F)c2)CCO3)CC1,.,.,i,.,.
CCN1CCCC1CN (stereo unspecified),.,.,i,2.2%,.
CC(C)Oc1ccc(C(=O)Nc2nnc(SCC(=O)N3CCOCC3)s2)cc1,-1.6%,-2.8%,i,10µM*,5.17µM*
CN1/C(=C\C(=S)NC(=O)c2cccc(Br)c2)C(C)(C)c2ccccc21,3.0%,-13.5%,?,?,20.6µM*

# Bioassay records: PubChem, National Center for Advancing Translational Sciences (NCATS)
